This is a sample that favours compounds with a hit; in the whole collection about 4.7% have one here.
PABP polyA inh: blocks human PABP binding to poly(A) RNA | fluorescence polarization | inhibition, % at 35 µM | hit rate 1% among 290,000 | AID 2014;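 also: calls also rest on retests at 20 µM and on dose response follow-up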
Target sequence (P11940 whole entry, looked up): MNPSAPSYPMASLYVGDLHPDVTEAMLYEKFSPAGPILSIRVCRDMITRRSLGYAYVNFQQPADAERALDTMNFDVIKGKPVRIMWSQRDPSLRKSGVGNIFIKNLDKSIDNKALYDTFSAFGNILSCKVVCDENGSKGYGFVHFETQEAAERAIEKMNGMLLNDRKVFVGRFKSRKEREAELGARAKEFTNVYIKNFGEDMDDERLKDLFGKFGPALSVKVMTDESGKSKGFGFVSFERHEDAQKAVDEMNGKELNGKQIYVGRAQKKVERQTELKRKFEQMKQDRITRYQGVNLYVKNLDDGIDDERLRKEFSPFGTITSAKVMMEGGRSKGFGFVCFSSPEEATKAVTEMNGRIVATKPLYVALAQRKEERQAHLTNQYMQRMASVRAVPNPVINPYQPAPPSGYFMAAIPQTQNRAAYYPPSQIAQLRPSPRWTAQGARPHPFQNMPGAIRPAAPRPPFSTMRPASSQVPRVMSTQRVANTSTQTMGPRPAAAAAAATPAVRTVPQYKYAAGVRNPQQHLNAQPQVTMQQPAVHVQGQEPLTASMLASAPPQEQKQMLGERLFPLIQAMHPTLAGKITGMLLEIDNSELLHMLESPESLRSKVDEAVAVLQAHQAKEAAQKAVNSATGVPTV
UBC9 SUMO inh: blocks human SUMOylation mediated by UBC9. P63279. HTRF SUMOylation assay, SAE1/SAE2 + UBC9, in vitro. hit rate 0.36% among 290,000. inhibition, % at 35 µM; in the data active = inhibition above about 50%, passing the limit was not always enough; inconclusive = no clear call, values can overlap the other calls
Efflux pump inh: blocks antifungal efflux pumps in multiplex yeast assay; S. cerevisiae Candida pump triplex, Nile Red efflux; inhibition, % at 10 µM; hit rate 0.44% among 330,000;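 active = plate passing quality check with inhibition over a set limit, or well fluorescence over plate mean plus 4 SD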;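 also: Nile Red retained in pooled yeast measured as flow cytometry median fluorescence; 0% = buffer negative control and 100% = Enniatin B positive control; higher means more Nile Red kept so more efflux inhibition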
eIF4H inh: inhibitors of RNA binding by human eIF4H; Q15056; eIF4H fluorescence polarization binding assay; inhibition, % at 35 µM; hit rate 0.94% among 290,000; AID 2012;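 also: calls also rest on retests at 20 µM and on dose response follow-up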
ALR inh: blocks human ALR sulfhydryl oxidase activity | AID 485317 | inhibition, % (test concentration not listed) | P55789 | hit rate 3.8% among 290,000 | purified ALR, DTT oxidation, H2O2 HRP-luminol luminescence;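 active = mean replicate inhibition above about 79%, with every replicate also reaching it, limit read from the data; inconclusive = only one of the two criteria met; inactive = mean below limit and not every replicate reaching it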
PABP1 MLLE inh: blocks PAM2 peptide binding to the PABP1 MLLE domain | inhibition, % at 20 µM | P11940 | hit rate 0.36% among 360,000 | AID 588489 | GST-MLLE / FITC-PAM2 fluorescence polarization; in the data active = inhibition above about 35%, passing the limit was not always enough;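 also: plate controls were DMSO wells with GST-MLLE for no effect and wells lacking GST-MLLE protein for full effect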
* marks the source's active call; other numbers are inactive results; ? = inconclusive; · = no result shown. Unless noted, no rule for the calls is given here.

SMILES	PABP polyA inh	UBC9 SUMO inh	Efflux pump inh	eIF4H inh	ALR inh	PABP1 MLLE inh
Cc1cccc(C)c1NC(=O)CNC(=O)c1c(C)nn(-c2ccccc2)c1Cl	·	·	0	·	·	-4
NC(=O)C1CCCNC1 (stereo unspecified)	66*	-4	0	79*	-6	-2
CCOc1ccc(N2C(=O)CC(Sc3ccccc3C(=O)O)C2=O)c([N+](=O)[O-])c1 (stereo unspecified)	-5	1	0	-4	11	40*
CC(/C=N/n1c(-c2ccc(C)cc2)n[nH]c1=S)=C\c1ccco1	13	19	0	42	97*	-52
COc1cc(NC(=O)c2cccc(F)c2)ccc1NC(=O)c1cc2ccccc2o1	4	37	0	-2	-12	10
O=C(CCl)N1N=C(c2ccco2)CC1c1ccco1 (stereo unspecified)	31*	12	0	54*	38	7
COc1ccc2c(c1)c1ccc3c(c1n2C)C(=O)C=CC3=O	12	28	·	5	·	49*
Cc1ccc(NC(=O)NNS(=O)(=O)c2ccc(Br)cc2)cc1	-10	-2	0	-11	-7	1
CC1(c2cnc(Nc3ccccc3)s2)CCC(=O)O1 (stereo unspecified)	-14	14	0	-18	97*	4
Cc1nnc2ccc(-c3ccc(NC(=O)c4ccco4)cc3)nn12	-13	20	0	74*	5	-11
O=C(Nc1ccc(Cl)c(Cl)c1)Nc1ccc([N+](=O)[O-])cn1	6	-5	0	2	-10	-1
COc1ccc(C)cc1NCc1cccc(OC)c1OC	19	-21	-1	6	57	-5
COc1cc(/C=C2/SC(=S)N(CC(=O)O)C2=O)ccc1OC(=O)c1ccco1	34	-4	0	-14	98*	-75
OCCCNCc1ccc(N(c2ccccc2)c2ccccc2)cc1	-11	8	0	4	99*	13
CCOC(=O)c1c(CSc2cccs2)n(C)c2cc(Br)c(O)c(CN(C)C)c12	10	-10	0	-5	99*	12
COCCCn1c(=O)/c(=C\c2cccc(OC)c2OC)s/c1=C(/C#N)C(=O)Nc1ccc(C(=O)O)cc1	19	14	0	49	98*	-84
CCCCOc1ccc(CSC(=N)N)cc1Cl	-5	5	0	-11	99*	7
CCN(CC)c1ccc(/C=N\NC(N)=O)cc1	3	-2	0	-2	99*	-16
CC(=O)c1ccc(NC(=S)Nc2ccc(N3CCOCC3)cc2)cc1	-8	16	0	4	?	19
COc1ccccc1CCC(=O)N(Cc1ccccc1)c1c(N)n(Cc2ccccc2)c(=O)[nH]c1=O	-9	-8	-1	-13	0	0
COc1cc2ccc3c(CCN(C)C)cc(OC)c(OC)c3c2cc1OC	58*	4	0	-7	·	-54
CN(C)c1ccc(N2C(=O)CC(Nc3ccc(N4CCOCC4)cc3)C2=O)cc1 (stereo unspecified)	4	23	0	48	63	10
CC1CCc2sc(-c3n[nH]c(=S)o3)cc2C1 (stereo unspecified)	12	16	0	-2	98*	11
S=C(c1ccc2c(c1)OCO2)N1CCN(c2cccc(Cl)c2)CC1	·	·	·	·	·	33
COc1ccc2nc(-c3ccccc3)nc(SC)c2c1	·	·	·	·	·	-8
SMILES	PABP polyA inh	UBC9 SUMO inh	Efflux pump inh	eIF4H inh	ALR inh	PABP1 MLLE inh
S=c1[nH]nc(CSc2nc3ccccc3s2)o1	14	-1	0	-2	99*	-32
Cc1c(N)c(C(C)(C)C)cc(C(C)(C)C)c1[N+](=O)[O-]	14	-29	0	12	-7	5
Cc1ccc(S(=O)(=O)N2[C@@H](c3cccc(C)c3)C(C(=O)O)=C[C@H]2C(C)(C)C)cc1	·	·	0	·	·	14
OCCn1c(-c2ccc(F)cc2)csc1=Nc1ccccc1	-7	13	0	0	96*	15
Cc1csc(NC(=O)CSc2ccc3nnc(CCNS(=O)(=O)c4ccccc4)n3n2)n1	-6	5	1	12	12	9
COC(=O)/C=C(\C)N=Nc1c(O)[nH]c2ccccc12	58*	-20	0	8.6*	·	3
CCN(CC)S(=O)(=O)c1ccc(C(=O)Nc2nnc(COC)o2)cc1	-2	-1	0	11	9	2

Compound activity from PubChem BioAssay.
